# The list is not random: actives were taken first. Their share in the collection is about 1.2%.
# NR1D1 modulator – Rev-erb alpha (human) modulation; P20393; Rev-erbα–FITC-DNA binding, fluorescence polarization, 90 min; activity, % at 10 µM; 0.79% of 370,000 active; AID 1259318;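 active = activity above about 14%, limit read from the data; passing the limit was not always enough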;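 also: 0% = DMSO wells with 35 nM protein and 100% = DMSO wells with 750 nM protein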
# Target sequence (P20393 whole entry, looked up): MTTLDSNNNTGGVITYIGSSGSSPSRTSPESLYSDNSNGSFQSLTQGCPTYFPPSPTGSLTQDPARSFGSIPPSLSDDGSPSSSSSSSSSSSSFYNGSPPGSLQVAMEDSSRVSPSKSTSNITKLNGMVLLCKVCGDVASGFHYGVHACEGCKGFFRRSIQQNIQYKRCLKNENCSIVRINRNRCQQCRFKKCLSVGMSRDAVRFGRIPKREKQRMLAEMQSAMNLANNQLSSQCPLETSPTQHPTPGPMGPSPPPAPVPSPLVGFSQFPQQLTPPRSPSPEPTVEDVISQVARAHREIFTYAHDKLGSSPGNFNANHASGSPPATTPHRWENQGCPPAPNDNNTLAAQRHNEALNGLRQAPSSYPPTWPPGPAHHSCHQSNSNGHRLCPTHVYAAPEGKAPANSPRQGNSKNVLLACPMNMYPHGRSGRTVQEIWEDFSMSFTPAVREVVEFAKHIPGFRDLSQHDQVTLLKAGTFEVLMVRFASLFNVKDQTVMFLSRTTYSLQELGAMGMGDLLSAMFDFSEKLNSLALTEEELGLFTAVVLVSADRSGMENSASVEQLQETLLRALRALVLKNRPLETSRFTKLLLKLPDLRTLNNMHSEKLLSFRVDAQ
# PKA-R1A act – activates the PKA-R1A holoenzyme complex. PKA-R1A dissociation, Cy5-IP20 fluorescence polarization; scaled: DMSO 0%, 113 µM cGMP 100%. AID 504707. P00514+P68181. activation, % at 11.4 µM. 0.083% of 340,000 active;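 active = percent activation above the mean of all tested compounds plus 3 SD, cut at about 19% in these data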;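 also: higher means more PKAc released from R1A so a rise in polarization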
# PKA-R2B activ – activates the human PKA-R2B holoenzyme complex; 0.079% of 340,000 active; activation, % at 11.4 µM; P22694+P31323; PKA-R2B holoenzyme dissociation, Cy5-IP20 fluorescence polarization; R2B truncated from residue 108, S112A mutant; 0% DMSO only, 100% 113 µM cGMP;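 active = activation above a cutoff set at the mean over all compounds plus 3 SD, cut at about 18% in these data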;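 also: higher means more holoenzyme dissociation and a rise in polarization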
# PG9 binder – PG9 antibody binding by small molecule; TR-FRET gp120-PG9 antibody binding; inhibition, % at 6.7 µM; 0.43% of 360,000 active; AID 624416; in the data active = inhibition above about 8.5%
# Rev-erbA confirm – Rev-erb alpha (human) modulation, hit confirmation. activation, % at 25 µM. Rev-erb alpha FITC-DNA binding, fluorescence polarization, 90 min. shares compounds with NR1D1 modulator. 61% of 3,000 active;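 active = activation at or above a set limit, or at least 3 SD above the negative control mean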;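 also: 0% = 35 nM protein with DMSO and 100% = 750 nM protein high control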
# RORg DNA counter – RORgamma DNA-binding activity, dose-response counter-screen; shares compounds with NR1D1 modulator; purified RORgamma protein-FITC-DNA binding, fluorescence polarization; IC50, µM; 8% of 910 active; AID 1259320;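 active = Compounds whose fitted half-maximal concentration for disrupting protein-DNA binding is below 10 micromolar; the record names Rev-erb in its text, so the target is in doubt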
# The depositor's hits bear a star; nt = no result shown.
SMILES,NR1D1 modulator,PKA-R1A act,PKA-R2B activ,PG9 binder,Rev-erbA confirm,others
CCOC(=O)c1sc(NC(=O)CSc2nc3c(cc2C#N)CCCCCC3)c(C#N)c1C,3.1,-2.1,-7.2,-2.2,nt,
C=CCN1C(=O)[C@H](CC(=O)N2CCCCC2)[C@@]2(C(=O)OCC)CCCC=C12,2.6,nt,nt,nt,nt,
CCOC(=O)c1sc(NC(=O)CN2C(=O)NC3(CCCCCCC3)C2=O)c(C(=O)OCC)c1C,28.2*,-9.7,-2.4,-0.3,7.3,
O=C(COc1ccccc1F)NCCc1ccc2c(c1)OCCO2,6.0,-3.6,2.4,-0.4,nt,
O=c1[nH]c2ccccc2nc1/C=C(\O)c1cccs1,43.1*,4.8,-4.3,-6.6,21.8*,
CCn1cc(C(=O)NCCc2ccc(OC)cc2)c(=O)c2ccc(C)nc21,10.0,-2.8,1.0,0.6,nt,
COc1ccc(-c2cc(-c3cccnc3)c(C#N)c(N)n2)cc1,39.8*,-14.9,0.3,1.0,35.8*,RORg DNA counter=>40
O=C(NCc1ccccn1)c1ccc(Cn2c(=S)[nH]c3ccccc3c2=O)cc1,-0.2,-6.9,2.4,-2.6,nt,
CCc1cc2cc3c(cc2nc1SCC(=O)Nc1nnc(C)s1)OCCO3,59.5*,-2.5,4.8,1.5,41.0*,RORg DNA counter=>40
Cc1[nH]c2ccccc2c1/C=C/c1cc[n+](C)cc1,250.8*,-2.5,-3.8,-21.6,172.3*,RORg DNA counter=>40
CCOC(=O)c1sc(NC(=O)CSc2nc3c(c(-c4ccc(OC)cc4)c2C#N)CCCC3)c(C#N)c1C,31.7*,3.0,4.5,-0.8,21.9*,
CN(C)c1ccc(N=Nc2ccccc2C(=O)OCC(=O)N2CCCC2)cc1,36.2*,-3.5,2.4,-8.4,40.1*,RORg DNA counter=1.25*
CC1CCc2sc(C(=O)Nc3nnc(SCc4ccc(F)cc4)s3)cc2C1 (stereo not given),29.6*,-5.6,-6.3,8.4,17.0,
Cc1cc(=O)oc2cc(OCC(=O)Nc3ccc(F)cc3F)ccc12,20.9*,-13.0,2.5,1.3,-1.2,
COc1cc(OC)cc(-n2c3nc4ccccc4nc3c3c(=O)n(CC4CCCO4)cnc32)c1 (stereo not given),299.8*,nt,nt,2.6,142.4*,RORg DNA counter=>40
CC(C)Nc1nc(-c2ccncc2)nc(-c2ccc(Cl)cc2)c1C#N,20.4*,nt,nt,-3.3,9.0,
CC1(C)Cc2c(c(N3CCOCC3)nc3sc4c(NN)ncnc4c23)CS1,28.1*,0.1,-2.8,-1.6,33.7*,RORg DNA counter=>40
Nc1ccc(-c2c3ccc(=O)cc-3oc3cc(O)ccc23)cc1C(=O)O,187.2*,-7.5,-3.1,-6.4,240.4*,RORg DNA counter=>40
CC(C)Nc1nc(-c2cccnc2)nc(-c2ccccc2)c1C#N,22.6*,0.0,3.9,0.3,0.8,
CCc1nnc(NC(=O)CSc2nc(-c3ccccc3)cc(-c3ccc(OC)cc3)c2C#N)s1,47.9*,2.9,4.8,-0.9,43.4*,
O=C1CSCC(=O)N1c1ccccc1,2.2,3.6,7.5,0.0,nt,
COc1ccc(C2NC(=O)NC(C)=C2C(=O)OC2CCCCC2)cc1 (stereo not given),-2.4,1.7,13.2,0.9,nt,
CCN(CC)c1ccc(-c2c(C#N)c(N)nc(OC)c2C#N)cc1,177.6*,-2.8,1.1,2.8,136.7*,RORg DNA counter=>40
COc1ccc(-c2cc(-c3nnc4sc(-c5cccs5)nn34)[nH]n2)cc1,-0.3,nt,nt,nt,nt,
CCOC(=O)[C@@]12CCCC=C1N(CCc1ccc(Cl)cc1)C(=O)[C@H]2CC(=O)N1CCSCC1,-3.7,nt,nt,nt,nt,
SMILES,NR1D1 modulator,PKA-R1A act,PKA-R2B activ,PG9 binder,Rev-erbA confirm,others
COC(=O)[C@]12C[C@H](CC(=O)N3CCN(C(=O)C4CC4)CC3)C(=O)N(Cc3ccco3)C1=C[C@H](C(C)(C)C)O[C@@H]2C,0.9,nt,nt,nt,nt,
C#CCCN([C@@H](CC(C)C)C(=O)OC)S(=O)(=O)c1ccc(F)cc1Br,4.4,nt,nt,nt,nt,
COC[C@H]1CCCN1c1cccc2c1S(=O)(=O)N1CC[C@H](C1)O2,-4.7,nt,nt,nt,nt,
N#Cc1c(-c2ccc(F)cc2)cc(-c2ccccc2)nc1SCC(=O)NCC(=O)O,4.6,-2.3,-7.4,-0.1,nt,
Cc1ccc(-c2csc3nc(CSc4nnc(-c5ccc(Cl)cc5)n4C)[nH]c(=O)c23)cc1,1.3,10.8,-4.2,-1.4,nt,
O=C(CCS(=O)(=O)c1ccccc1)Nc1ccccc1-c1nc2ccccc2s1,44.2*,-5.5,-12.2,-1.1,40.1*,RORg DNA counter=2.09*
Cc1ccc2c(c1)cc(CN(C(=O)N1CCOCC1)C1CCCC1)c1nnnn12,1.2,2.5,-4.8,-1.4,nt,
C=CCN(C)CC#Cc1ccc(F)cc1,-4.4,nt,nt,nt,nt,
Cn1cncc1C#Cc1ccc2cc(C3(O)CCCCC3)oc(=O)c2c1,70.3*,-7.2,8.5,0.6,43.3*,RORg DNA counter=>40
Cc1cc(=O)oc2cc(OCC(=O)Nc3ccccc3C(=O)O)ccc12,-2.2,3.0,-2.4,-0.8,nt,
O=C(CSc1ncnc2scc(-c3ccc(Cl)cc3)c12)Nc1ccccc1-c1ccccc1,5.3,nt,nt,nt,nt,
CCN1C(=O)/C(=C/c2ccc(N3CCCC3)cc2)NC1=S,56.3*,-5.4,-3.3,-8.8,48.7*,RORg DNA counter=>40
CCCCOCCCNC(=O)C[C@H]1C[C@@]2(C(=O)OC)C(=C[C@H](COCc3ccccc3)O[C@@H]2C)N(Cc2ccco2)C1=O,-3.6,nt,nt,nt,nt,
NC[C@@H]1O[C@H](O[C@@H]2[C@@H](CO)OC(O[C@@H]3[C@@H](O)[C@H](N)C[C@H](N)[C@H]3O[C@@H]3O[C@H](CN)[C@@H](O)[C@H](O)[C@H]3N)[C@@H]2O)[C@H](N)[C@@H](O)[C@@H]1O (stereo not given in full),5.6,nt,nt,nt,nt,
CC(=O)N1CCc2cc(S(=O)(=O)NC3CCN(C(=O)CCl)CC3)ccc21,0.3,nt,nt,nt,nt,
CCc1nnc(NC(=O)CSc2nc3cc4c(cc3cc2CC)OCCO4)s1,89.7*,-0.5,1.8,1.7,36.0*,RORg DNA counter=>40
O=C(NCc1ccccn1)c1ccc(Cn2c(=S)[nH]c3ccc(Br)cc3c2=O)cc1,42.5*,7.3,-7.8,-0.6,34.9*,RORg DNA counter=>40
COc1ccc(/C=C/S(=O)(=O)NCc2ccccc2)c(CNC(=O)OC(C)(C)C)c1,3.3,nt,nt,nt,nt,
Cc1ccc(NC(=O)C2=CC=CN3CCS(=O)(=O)N=C23)cc1,-2.6,-1.1,-4.8,0.2,nt,
COc1cc(N=Nc2cccc(S(N)(=O)=O)c2)c2ccccc2c1N,34.8*,-13.8,-11.3,-6.4,13.6,
Cc1ccc(F)c([C@H]2[C@@H]3C=CCC[C@@]3(C)C(=O)N2Cc2ccccc2)c1,-1.3,-9.5,4.2,-3.0,nt,
Cn1c2ccccc2c(=O)c2cc(C#Cc3ccsc3)ccc21,21.5*,-9.5,-0.9,0.0,15.6,
Cc1nnc2c(NCCC(C)C)nc3ccccc3n12,23.0*,-17.0,-1.0,-0.3,1.4,
CCCCOC(=O)c1ccc(NC(=O)COC(=O)c2ccc3ncsc3c2)cc1,3.3,9.1,-4.1,-0.5,nt,
O=C(CSCc1ccccc1)N1CCN(c2ccc(F)cc2)CC1,0.2,-8.9,-13.2,0.0,nt,
CC(=O)Oc1c(/C=C(\C#N)C(N)=O)[nH]c2ccccc12,54.9*,0.8,4.9,-43.3,65.6*,RORg DNA counter=>40
